Compound activity (PubChem BioAssay)
Sampled rows, rich in hits. Any-hit rate of the full collection: about 3.4%.
PLK1 PBD block: inhibitors of human PLK1 polo-box domain binding. P53350. Plk1 PBD binding of FITC phosphopeptide, fluorescence polarization. Potency, µM, inactives show max response, negative = inhibition, most hits filed as inhibitors. 360,000 compounds, 2.8% hits; also: series mostly up to about 57 µM; % is scaled to controls: 0 for no effect and ±100 for the full control effect; nearly all actives have a fitted effect of over 65% in size
Target sequence (P53350 whole entry, looked up, the tested form may be a part): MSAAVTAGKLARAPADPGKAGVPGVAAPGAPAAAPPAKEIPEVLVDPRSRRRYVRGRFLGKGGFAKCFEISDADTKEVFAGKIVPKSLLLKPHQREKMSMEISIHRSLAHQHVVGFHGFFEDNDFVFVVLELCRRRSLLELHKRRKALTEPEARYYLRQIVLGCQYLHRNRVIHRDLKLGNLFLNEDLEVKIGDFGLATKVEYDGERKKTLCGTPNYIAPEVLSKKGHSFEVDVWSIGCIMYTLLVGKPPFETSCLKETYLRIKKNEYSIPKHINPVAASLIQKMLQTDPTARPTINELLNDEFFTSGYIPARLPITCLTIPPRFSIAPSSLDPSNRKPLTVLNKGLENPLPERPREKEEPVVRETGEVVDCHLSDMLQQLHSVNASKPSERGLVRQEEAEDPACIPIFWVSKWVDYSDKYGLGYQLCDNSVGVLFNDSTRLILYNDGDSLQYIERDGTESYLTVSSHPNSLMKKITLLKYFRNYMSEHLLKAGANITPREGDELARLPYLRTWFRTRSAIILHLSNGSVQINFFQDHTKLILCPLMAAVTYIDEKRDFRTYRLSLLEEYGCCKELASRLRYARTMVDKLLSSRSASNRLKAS
PKM2 act: activators of human pyruvate kinase M2; P14618; purified PKM2, Kinase-Glo ATP luminescence, activation; response scale: 0% is enzyme alone, no compound; Potency, µM (titrated, usually from 57.5 µM), without a hit: at the highest dose activation, actives largely listed as activators; 260,000 compounds, 0.34% hits; also: % is scaled to controls: 0 for no effect and ±100 for the full control effect; nearly all actives have a fitted effect of over 55% in size
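Purified hPK-M2 (>95% pure) converted ADP (0.1 mM final) to ATP with 0.5 mM PEP in 50 mM imidazole pH7.2, KCl, MgCl2, Tween 20, BSA; 1 h at room temperature. ATP detected by Kinase-Glo luminescence.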
KAT2A inh: blocks human GCN5L2 histone acetyltransferase | Q92830 | GCN5L2 HAT assay, ThioGlo1 CoA-SH fluorescence | Potency, µM (titrated, usually from 58.9 µM), for the others: top-dose activity change, negative = inhibition, most hits filed as inhibitors | 390,000 compounds, 0.21% hits; also: % is scaled to controls: 0 for no effect and ±100 for the full control effect
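qHTS, 1536-well. 20nM enzyme, pH 7.5 HEPES/EDTA/Tween-20 buffer; 15 min compound preinc., RT. Start: 75uM H3(1-25), 70uM AcCoA, 50uM ThioGlo1. Read Ex340/Em540 at t=0 (autofluorescence flag) and t=20 min.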
Mito fusion yeast: blocks mitochondrial division or promotes mitochondrial fusion | S. cerevisiae fusion-defective mutant growth rescue, CellTiterGlo 48 h | Potency, µM (top dose mostly 46.1 µM), inactives show top-dose growth rescue (activation), usual class: activators | 320,000 compounds, 0.23% hits | AID 485298; also: % of control where 0% means no effect; nearly all actives have a fitted effect of over 45% in size
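Growth-rescue viability read-out: after 48 h at the non-permissive 37C in glycerol/ethanol YPEG, yeast mitochondrial fusion mutants are measured by CellTiterGlo luminescence; compounds (23 nl pinned per well) restoring growth score as division inhibitors or fusion activators.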
VDR inhibitor: inhibitors of human vitamin D receptor; P11473; VDR-SRC2-3 peptide fluorescence polarization, 2 h; Potency, µM, for the others: max response, negative = inhibition, hits mostly inhibitors; 400,000 compounds, 0.93% hits; AID 504847; also: % is scaled to controls: 0 for no effect and ±100 for the full control effect
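Compounds are added to VDR with labelled SRC2-3 coactivator peptide and held 2 h at room temperature. Inhibition of the VDR–peptide interaction is then read as a change in fluorescence polarization.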
GLS inh: blocks human kidney-isoform glutaminase activity; O94925; GLS enzymatic activity, qHTS titration; Potency, µM (top dose mostly 45.5 µM), inactives show at the highest dose activity change, negative = inhibition, usual class: inhibitors; 410,000 compounds, 0.21% hits; also: % is scaled to controls: 0 for no effect and ±100 for the full control effect
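Glutamate formation by hKGA was monitored fluorometrically using coupled glutamate oxidase, HRP and Amplex Red. Substrate was added as 1 mM L-glutamine solution; incubation was 30 min at RT after an initial read.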
* hit, by the source's call; u = inconclusive; x = no result given; ! = not active in a repeat; [ ] = dose if it differs, or a comment. Calls follow the shape of the dose curve; as a rule, active = well fitted curve in the direction sought with a large enough effect; inconclusive = small, poorly fitted or top-dose-only effect, or another doubt; inactive = no such curve, though single readings can be large; an effect the other way counts as inactive or inconclusive. Potency is read from the fitted curve at half-maximal effect.

SMILES	PLK1 PBD block	PKM2 act	KAT2A inh	Mito fusion yeast	VDR inhibitor	GLS inh
CC/C(=N\Nc1ccc([N+](=O)[O-])cc1)c1ccccc1	17µM*	-8%	-11%	-6%	u	19%
Fc1ccccc1Nc1n[nH]c(=S)s1	30µM*	-4%	18µM*	3%	-18%	-9%
CCOC(=O)c1cc(-c2ccc(OC)cc2)n(CCC(=O)NCCc2ccc(OCC)c(OCC)c2)c1C	x	x	-2%	x	23%	8%
CCCCCC(=O)NC(Cc1ccc(OC)c([N+](=O)[O-])c1)C(=O)O (stereo not given)	21µM*	-18%	2%	-7%	u	0%
COc1ccc(N(CC(=O)NCCc2ccccc2)S(=O)(=O)c2ccc(OC)c(OC)c2)cc1	x	x	7%	x	-4%	1%
CCn1c(SCC(=O)Nc2cc(C)on2)nc2c1c(=O)n(C)c(=O)n2C	-5%	25%	-2%	-1%	7%	0%
C=CCOc1nc2c(c(=O)n(C)c(=O)n2C)n1Cc1ccccc1	-17%	-4%	0%	9%	18%	0%
COc1cc(CNc2nnnn2C)cc(OC)c1OC	-7%	1%	-21%	5%	-5%	-15%
CC1=C(\C=C/C(C)=C/C=C\C(C)=C\C(=O)O)C(C)(C)CCC1	x	x	-2%[21.4 µM]	x	18µM*	x
COC(=O)c1ccccc1NC=C1C(=O)OC2(CCCCC2)OC1=O	4.2µM*	-2%	-5%	0%	18%	-2%
COc1ccc2c(c1)CC(C(=O)N1CCC(C(N)=O)CC1)CO2 (stereo not given)	x	x	6%	x	5%	8%
Cc1[nH]n(-c2ccccc2)c(=O)c1C(C[N+](=O)[O-])c1ccc(F)cc1 (stereo not given)	u	3%	-5%	5%	u	18%
Cn1c(=O)c2c([nH]c(=S)n2CCCc2ccccc2)n(C)c1=O	-30%	-19%	11µM*	2%	79µM*	u
O=C(O)COc1cccc(/C=C2/SC(=S)N(Cc3ccccc3)C2=O)c1	24µM*	x	-3%	9%	79µM*	-15%
CCOc1ccc(NC(=O)NCC2CCN(c3ccc(OC)cc3)C2)cc1 (stereo not given)	1%	-4%	3%	-3%	10%	15%
Cc1[nH]n(-c2ccc(Cl)cc2)c(=O)c1/C=N/c1nnc(-c2ccccc2)s1	0%	-43%	-2%	-5%	5%	16%
O=C(Nc1cccnc1)c1cc(-c2cccc(Cl)c2)on1	24µM*	-2%	-10%	11%	79µM*!	0%
N#CC1=C(Nc2ccccc2Cl)SC2(CCCC2)NC1=O	u	x	x	x	x	4%
Cc1ccc([N+](=O)[O-])cc1S(=O)(=O)N1CCN(C)CC1	-6%	-1%	-1%	-3%	2%	6%
COc1ccc(CCNc2oc(COc3ccccc3F)nc2C#N)cc1OC	27µM*	1%	-4%	9%	-15%	18%
NC(N)=NS(=O)(=O)c1ccc(NC(=S)NC(=O)c2ccc3c(c2)OCO3)cc1	24µM*	8%	0%	4%	1%	-1%
COc1ccccc1-c1cc(C(F)(F)F)nc(S(=O)(=O)CCCC(=O)N2CCCCC2C)n1 (stereo not given)	u	3%	-1%	-10%	32µM*	-1%
CCOC(=O)N1CCN(C(=O)/C=C/c2cccc([N+](=O)[O-])c2)CC1	30µM*	-16%	-7%	2%	0%	5%
O=C(N/N=C/c1cc([N+](=O)[O-])ccc1O)NC12CC3CC(CC(C3)C1)C2	-6%	7%	-10%	9%	-20%	10µM*
N#CC1=C(N)SC(N)=C(C#N)C1c1ccc([N+](=O)[O-])cc1	9.5µM*	-4%	-6%	7%	79µM*	-29%
